Data from doi:10.1101/2024.03.05.583629.

What follows are sequences tested against pT7_6His-AlfaTag-HOXD13 (human, UniProt P35453 263-343) (assay: PADIT-seq). Details: dsDNA, one strand shown.
pT7_6His-AlfaTag-HOXD13, sequence (P35453 263-343): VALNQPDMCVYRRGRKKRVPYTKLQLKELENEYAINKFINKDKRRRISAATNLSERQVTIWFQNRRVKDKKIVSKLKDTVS
“CTCGAGGATATCAAGATCTGGCCTCGGCCTTTTAGACGGAACCTCTAGCTAGCCGACTCACTATAGGGATAATCGCCCTGAGCAAAGACC” showed a binding signal of -0.199 ± 0.091 log2FC.
“CTCGAGGATATCAAGATCTGGCCTCGGCGATTTAAAAGGAACCTCTAGCTAGCCGACTCACTATAGGGATAATCGCCCTGAGCAAAGACC” was tested, and the binding signal was 2.1 ± 0.071 log2FC.
In the case of “CTCGAGGATATCAAGATCTGGCCTCGGCGTTTTATCGGGAACCTCTAGCTAGCCGACTCACTATAGGGATAATCGCCCTGAGCAAAGACC”, the binding signal is reported as 1.63 ± 0.0875 log2FC.
For “CTCGAGGATATCAAGATCTGGCCTCGGCGTTTTATAAGGAACCTCTAGCTAGCCGACTCACTATAGGGATAATCGCCCTGAGCAAAGACC”, the binding signal was 3.26 ± 0.0829 log2FC.
In the case of “CTCGAGGATATCAAGATCTGGCCTCGGCGCGCTTGCGGGAACCTCTAGCTAGCCGACTCACTATAGGGATAATCGCCCTGAGCAAAGACC”, the binding signal is reported as -0.651 ± 0.137 log2FC.
In the case of “CTCGAGGATATCAAGATCTGGCCTCGGCCGCACGCGCGGAACCTCTAGCTAGCCGACTCACTATAGGGATAATCGCCCTGAGCAAAGACC”, the binding signal is reported as -0.992 ± 0.148 log2FC.
With “CTCGAGGATATCAAGATCTGGCCTCGGCGGCGTAAAAGGAACCTCTAGCTAGCCGACTCACTATAGGGATAATCGCCCTGAGCAAAGACC” the binding signal was 0.246 ± 0.0968 log2FC.
“CTCGAGGATATCAAGATCTGGCCTCGGCTTTTTATAAGGAACCTCTAGCTAGCCGACTCACTATAGGGATAATCGCCCTGAGCAAAGACC” showed a binding signal of 3.23 ± 0.0851 log2FC.
“CTCGAGGATATCAAGATCTGGCCTCGGCTCATTAAAAGGAACCTCTAGCTAGCCGACTCACTATAGGGATAATCGCCCTGAGCAAAGACC” showed a binding signal of 2.97 ± 0.0761 log2FC.
“CTCGAGGATATCAAGATCTGGCCTCGGCTTTTTATGGGGAACCTCTAGCTAGCCGACTCACTATAGGGATAATCGCCCTGAGCAAAGACC” gave a binding signal of 3.53 ± 0.0874 log2FC.
For “CTCGAGGATATCAAGATCTGGCCTCGGCTTTTTACGAGGAACCTCTAGCTAGCCGACTCACTATAGGGATAATCGCCCTGAGCAAAGACC”, the binding signal was 3.37 ± 0.0866 log2FC.
With “CTCGAGGATATCAAGATCTGGCCTCGGCTAGGTAAAAGGAACCTCTAGCTAGCCGACTCACTATAGGGATAATCGCCCTGAGCAAAGACC” the binding signal was -0.394 ± 0.106 log2FC.
“CTCGAGGATATCAAGATCTGGCCTCGGCGTTTTAAGGGGAACCTCTAGCTAGCCGACTCACTATAGGGATAATCGCCCTGAGCAAAGACC” showed a binding signal of 1.67 ± 0.0925 log2FC.
In the case of “CTCGAGGATATCAAGATCTGGCCTCGGCGTTTTACAAGGAACCTCTAGCTAGCCGACTCACTATAGGGATAATCGCCCTGAGCAAAGACC”, the binding signal is reported as 3.54 ± 0.0799 log2FC.
In the case of “CTCGAGGATATCAAGATCTGGCCTCGGCGCGGGAGCGGGAACCTCTAGCTAGCCGACTCACTATAGGGATAATCGCCCTGAGCAAAGACC”, the binding signal is reported as -0.635 ± 0.137 log2FC.
Work on “CTCGAGGATATCAAGATCTGGCCTCGGCTCACCACGCGGAACCTCTAGCTAGCCGACTCACTATAGGGATAATCGCCCTGAGCAAAGACC” yielded a binding signal of -1.05 ± 0.123 log2FC.
“CTCGAGGATATCAAGATCTGGCCTCGGCGGGGTAAAAGGAACCTCTAGCTAGCCGACTCACTATAGGGATAATCGCCCTGAGCAAAGACC” showed a binding signal of -0.462 ± 0.0883 log2FC.
In the case of “CTCGAGGATATCAAGATCTGGCCTCGGCCACGTAAAAGGAACCTCTAGCTAGCCGACTCACTATAGGGATAATCGCCCTGAGCAAAGACC”, the binding signal is reported as 1.76 ± 0.0916 log2FC.
In the case of “CTCGAGGATATCAAGATCTGGCCTCGGCTTTATAAAAGGAACCTCTAGCTAGCCGACTCACTATAGGGATAATCGCCCTGAGCAAAGACC”, the binding signal is reported as 2.35 ± 0.0828 log2FC.
Sequence “CTCGAGGATATCAAGATCTGGCCTCGGCGTTTTATACGGAACCTCTAGCTAGCCGACTCACTATAGGGATAATCGCCCTGAGCAAAGACC” has a binding signal of 2.62 ± 0.0803 log2FC.
“CTCGAGGATATCAAGATCTGGCCTCGGCGTTTTACGAGGAACCTCTAGCTAGCCGACTCACTATAGGGATAATCGCCCTGAGCAAAGACC” was tested, and the binding signal was 3.47 ± 0.133 log2FC.
For “CTCGAGGATATCAAGATCTGGCCTCGGCGTTTTAATGGGAACCTCTAGCTAGCCGACTCACTATAGGGATAATCGCCCTGAGCAAAGACC”, the binding signal was 2.46 ± 0.0744 log2FC.
With “CTCGAGGATATCAAGATCTGGCCTCGGCATTTTATGCGGAACCTCTAGCTAGCCGACTCACTATAGGGATAATCGCCCTGAGCAAAGACC” the binding signal was 2.23 ± 0.0779 log2FC.
“CTCGAGGATATCAAGATCTGGCCTCGGCCCATTAAAAGGAACCTCTAGCTAGCCGACTCACTATAGGGATAATCGCCCTGAGCAAAGACC” was tested, and the binding signal was 2.92 ± 0.0908 log2FC.
With “CTCGAGGATATCAAGATCTGGCCTCGGCGTTTTAATAGGAACCTCTAGCTAGCCGACTCACTATAGGGATAATCGCCCTGAGCAAAGACC” the binding signal was 2.63 ± 0.0918 log2FC.
“CTCGAGGATATCAAGATCTGGCCTCGGCATTTTATAAGGAACCTCTAGCTAGCCGACTCACTATAGGGATAATCGCCCTGAGCAAAGACC” gave a binding signal of 3.26 ± 0.0841 log2FC.
